PubChem BioAssay (Tox21)
Several values for one entry are separate records, joined by “and”; a condition that tells them apart may be missing. Equal values may be shown once. Values without a mark were called inactive. Records with an inconclusive call do not appear. A call without a number means that no potency is given here. Activity calls are given as the source filed them. Unless noted, calls come from the whole dose curve; as a rule, active = well fitted curve in the direction sought with a large enough effect in the repeat runs; inconclusive = weak or mixed curves; inactive = no such curve, though single readings can be large; an effect the other way counts as inactive or inconclusive.

Tests used:
[1] = qHTS assay for small molecule agonists of the p53 signaling pathway - cell viability (AID 651633; calls by dose curve; note: nearly all actives have a fitted effect of over 30% in size; note: potency is the fitted concentration of half-maximal effect)
Summary of the method: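 p53RE-bla cells, seeded at 4,000 per well and rested 5 h at 37 C/5% CO2, received compounds in DMSO for 16 h at 37 C. CellTiter-Glo was then added, and luminescence was read after 30 min at room temperature to gauge cytotoxicity.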

[2] = qHTS assay for small molecules that induce genotoxicity in human embryonic kidney cells expressing luciferase-tagged ATAD5 - cell viability (AID 651634; calls by dose curve; note: nearly all actives have a fitted effect of over 25% in size; note: potency is the fitted concentration of half-maximal effect)
Summary of the method: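 Cytotoxicity counterscreen in HEK293T cells bearing an ATAD5-luciferase reporter: live-cell protease activity measured by CellTiter-Fluor fluorescence after 15.5 hr compound exposure.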

[3] = qHTS assay to test for compound auto fluorescence at 460 nm (blue) in HEK293 cells (AID 720678)
Summary of the method: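 Cells were seeded and left to adhere for 4-5 hr at 37C. Compounds were then pin-transferred. After an overnight incubation at 37C under 5% CO2, intrinsic fluorescence at 405/460 nm was measured and referenced to triamterene.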

[4] = qHTS assay to test for compound auto fluorescence at 590 nm (red) in HEK293 cells (AID 720679)
Summary of the method: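 Each well held 2,000 HEK293 cells in medium containing 10% dialyzed FBS. Following 4-5 hr attachment at 37C, 23 nL test compound or DMSO was added; plates sat overnight, and red fluorescence (540/590nm) was recorded.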

[5] = qHTS assay to test for compound auto fluorescence at 460 nm (blue) in HEK293 cell free culture (AID 720681)
Summary of the method: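 Test compounds were pinned into cell-free culture medium (DMEM with 10% FBS) and fluorescence was read directly at Ex/Em 405/460 nm. Signals were expressed as fluorescence equivalents of triamterene, with DMSO vehicle as control.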

[6] = qHTS assay to test for compound auto fluorescence at 590 nm (red) in HEK293 cell free culture (AID 720683)
Summary of the method: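 Tox21 10K library compounds were pinned into cell-free DMEM with 10% FBS and fluorescence was read at excitation 540 nm. Activity is expressed as Rose Bengal sodium equivalency.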

[7] = qHTS assay to test for compound auto fluorescence at 460 nm (blue) in HepG2 cell free culture (AID 720685)
Summary of the method: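 Compound (23 nL) or DMSO pinned into cell-free MEM with 10% FBS; blue fluorescence read at 405/460 nm excitation/emission, expressed as auto-fluorescence equivalency to triamterene.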

[8] = qHTS assay to test for compound auto fluorescence at 535 nm (green) in HepG2 cell free culture (AID 720686)
[9] = qHTS assay to identify small molecule antagonists of the glucocorticoid receptor (GR) signaling pathway - cell viability counter screen (AID 720693); note: nearly all actives have a fitted effect of over 55% in size; note: potency is the fitted concentration of half-maximal effect
[10] = qHTS assay to identify small molecule antagonists of the androgen receptor (AR) signaling pathway - cell viability counter screen (AID 743033; note: nearly all actives have a fitted effect of over 45% in size)
[11] = qHTS assay to identify small molecule antagonists of the androgen receptor (AR) signaling pathway using the MDA cell line - cell viability counter screen (AID 743041; note: nearly all actives have a fitted effect of over 45% in size; note: potency is the fitted concentration of half-maximal effect)
Summary of the method: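 Viability counter screen run alongside the AR antagonist reporter: cells seeded 5 h before compound, R1881 added, 16 h incubation at 37C without CO2, fluorescent CellTiter-Fluor signal quantified.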

[12] = qHTS assay to identify small molecule antagonists of the thyroid receptor (TR) signaling pathway (AID 743065); note: nearly all actives have a fitted effect of over 55% in size; note: potency is the fitted concentration of half-maximal effect
Summary of the method: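 GH3.TRE-Luc rat pituitary cells carrying two TR response elements driving luciferase were plated for 4 h, given compound plus 1 nM T3 (final), and incubated 23.5 h at 37 C. ONE-Glo luminescence measured reporter inhibition; CellTiter-Fluor fluorescence tracked cytotoxicity.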

[13] = system: thyroid hormone receptor (rat, GH3 cells); assay: qHTS assay to identify small molecule agonists of the thyroid receptor (TR) signaling pathway (AID 743066; calls by dose curve)
[14] = qHTS assay to identify small molecule antagonists of the estrogen receptor alpha (ER-alpha) signaling pathway - cell viability counter screen (AID 743074; calls by dose curve;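 note: HEK293 cells carrying ER-alpha-UAS-bla reporter stimulated with 17beta-estradiol; nearly all actives have a fitted effect of over 45% in size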; note: potency is the fitted concentration of half-maximal effect)
[15] = qHTS assay to identify small molecule antagonists of the estrogen receptor alpha (ER-alpha) signaling pathway using the BG1 cell line - cell viability counter screen (AID 743081);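 note: compound given together with 17beta-estradiol as the ER stimulus; nearly all actives have a fitted effect of over 45% in size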; note: potency is the fitted concentration of half-maximal effect
[16] = molecular target: Aromatase (Homo sapiens) (UniProt P11511); assay: qHTS assay to identify aromatase inhibitors (AID 743083); note: nearly all actives have a fitted effect of over 55% in size; note: potency is the fitted concentration of half-maximal effect
[17] = qHTS assay to identify aromatase inhibitors - cell viability counter screen (AID 743084);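 note: cells stimulated with testosterone during compound exposure; nearly all actives have a fitted effect of over 55% in size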
[18] = qHTS assay to identify small molecule that activate the aryl hydrocarbon receptor (AhR) signaling pathway - cell viability counter screen (AID 743086)
Summary of the method: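 HepG2-AhR-luc (HG2L7.5c1) cells, 4000/well, were preincubated 5 h at 37C, exposed to compound in qHTS format for 24 hr at 37C, then given CellTiter-Fluor for 30 min; viability was read as fluorescence in the reporter wells.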

[19] = qHTS assay to identify small molecule phospholipidosis (PLD) inducers (AID 1259344; active = well fitted curve in the direction sought with a large enough effect; an effect the other way counts as inactive or inconclusive)
Summary of the method: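 HepG2 cells grown on collagen I take up LipidTOX Red while exposed to compound for 24 h; after fixation they are imaged at 20x and pit metrics are extracted.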

[20] = molecular target: Nuclear receptor subfamily 1 group I member 2 (Rattus norvegicus) (UniProt Q9R1A7); assay: Rat pregnane X receptor (rPXR) activation by small molecules, qHTS assay (AID 1346983); conditions: rPXR luciferase reporter cells, One-Glo luminescence, 24 h; max activation: stronger effect = higher value; note: nearly all actives have a fitted effect of over 20% in size
Summary of the method: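 Cell-based rPXR luciferase reporter assay, 2,000 cells per well, rested 5hr at 37 C before compound addition in DMSO, then 24 hr at 37 C. One-Glo reagent was added and luminescence read after 30 min at room temperature.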

Chain of Aromatase (Homo sapiens) (P11511 whole entry, looked up): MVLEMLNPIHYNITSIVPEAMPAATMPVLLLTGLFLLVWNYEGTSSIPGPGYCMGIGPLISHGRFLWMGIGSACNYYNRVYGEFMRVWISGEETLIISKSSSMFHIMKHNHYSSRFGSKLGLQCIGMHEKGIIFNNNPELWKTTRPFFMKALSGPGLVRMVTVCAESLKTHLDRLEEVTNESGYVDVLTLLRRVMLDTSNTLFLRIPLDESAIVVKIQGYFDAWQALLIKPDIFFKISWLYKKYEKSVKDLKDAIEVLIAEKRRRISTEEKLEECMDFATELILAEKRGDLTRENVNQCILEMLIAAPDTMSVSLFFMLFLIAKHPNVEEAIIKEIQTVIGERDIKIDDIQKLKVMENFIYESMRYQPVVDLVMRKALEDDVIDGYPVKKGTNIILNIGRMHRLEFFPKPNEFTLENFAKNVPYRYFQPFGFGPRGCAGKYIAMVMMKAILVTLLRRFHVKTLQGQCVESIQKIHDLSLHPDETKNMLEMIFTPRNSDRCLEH
Chain of Nuclear receptor subfamily 1 group I member 2 (Rattus norvegicus) (Q9R1A7 whole entry, looked up): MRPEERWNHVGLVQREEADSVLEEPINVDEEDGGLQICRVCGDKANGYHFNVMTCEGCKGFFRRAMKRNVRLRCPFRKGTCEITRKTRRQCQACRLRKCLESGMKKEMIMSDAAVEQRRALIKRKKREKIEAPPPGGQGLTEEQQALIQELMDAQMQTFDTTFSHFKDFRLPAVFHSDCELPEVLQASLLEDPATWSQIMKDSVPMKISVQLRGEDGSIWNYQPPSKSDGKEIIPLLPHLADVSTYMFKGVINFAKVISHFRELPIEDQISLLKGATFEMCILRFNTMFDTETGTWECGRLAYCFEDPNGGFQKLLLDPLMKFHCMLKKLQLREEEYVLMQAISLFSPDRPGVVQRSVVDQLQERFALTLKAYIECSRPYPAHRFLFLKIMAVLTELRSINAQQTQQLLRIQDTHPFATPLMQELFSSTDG

SMILES | Potency [1] | Potency [2] | Potency [3] | outcome [4] | Potency [5] | outcome [6] | Potency [7] | Potency [8] | Potency [9] | Potency [10] | Potency [11] | Potency [12] | Potency [13] | Potency [14] | Potency [15] | Potency [16] | Potency [17] | Potency [18] | Potency [19] | max activation [20]
CC1(C)S[C@@H]2[C@H](N)C(=O)N2[C@H]1C(=O)O | inactive | inactive | inactive | inactive | inactive | inactive | inactive | inactive | inactive | inactive | inactive | inactive | inactive | inactive | inactive | inactive | inactive | inactive | inactive | -2.48%
O=[N+]([O-])c1cc(I)c(O)c(I)c1 | 3.76 µM (active) | 23.7 µM (active) | inactive | inactive | inactive | inactive | inactive | inactive | – | inactive | inactive | 21.1 µM (active) | – | – | 10.6 µM (active) | inactive | inactive | inactive | inactive | -2.81%
CNc1ccc(C(=O)CC(O)CCC(C)C2OC(=O)CC(O)CC(=O)CC(O)CC(O)CC(O)CC(O)CC3(O)CC(O)C(C(=O)OC)C(CC(O[C@@H]4O[C@H](C)[C@@H](O)[C@H](N)[C@@H]4O)/C=C/C=C/C=C/C=C/C=C/C=C/C=C/C2C)O3)cc1 (stereo partly drawn) | inactive | inactive | inactive | inactive | inactive | inactive | inactive | inactive | inactive | inactive | inactive | – | inactive | inactive | inactive | inactive | inactive | inactive | inactive | -1.47%
CN=C1CN(O)C(c2ccccc2)=c2cc(Cl)ccc2=N1 | inactive | inactive | inactive | inactive | inactive | inactive | inactive | inactive | inactive | inactive | inactive | inactive | inactive | inactive | inactive | inactive | inactive | inactive | inactive | -1.86% and 4.26%
c1csc(C2(N3CCCCC3)CCCCC2)c1 | inactive | inactive | inactive | inactive | inactive | inactive | inactive | inactive | inactive | inactive | inactive | inactive | inactive | inactive | inactive | inactive | inactive | inactive | inactive | -0.931%
CN[C@H]1C[C@@H](N)[C@H](O)[C@@H](O[C@@H]2O[C@H](CO)[C@H](O)[C@@H]3OC4(O[C@H]23)O[C@H](C(N)CO)[C@H](O)[C@H](O)[C@H]4O)[C@@H]1O (stereo partly drawn) | inactive | inactive | inactive | inactive | inactive | inactive | inactive | inactive | inactive | inactive | inactive | 11.9 µM (active) | inactive | inactive | inactive | inactive | inactive | inactive | inactive | -3.01%
COC(COC(N)=O)C1=C(N2CC2)C(=O)C(C)=C(N2CC2)C1=O (stereo not drawn) | 7.5 µM (active) | inactive | inactive | inactive | inactive | inactive | inactive | inactive | 1.9 µM (active) | inactive | 13.3 µM (active) | 0.168 µM (active) | – | 13.4 µM (active) | 6.68 µM (active) | 21.1 µM (active) | – | – | inactive | -20.2%
COc1ccc2c3c1O[C@H]1[C@@H](O)C=C[C@H]4[C@@H](C2)NCC[C@@]341 | inactive | inactive | inactive | inactive | inactive | inactive | inactive | inactive | inactive | inactive | inactive | inactive | inactive | inactive | inactive | inactive | inactive | inactive | inactive | -0.689%
CCC1C(C)=NN=C(c2ccc(OC)c(OC)c2)c2cc(OC)c(OC)cc21 (stereo not drawn) | inactive | inactive | inactive | inactive | inactive | inactive | inactive | inactive | – | – | inactive | inactive | inactive | inactive | inactive | inactive | inactive | inactive | inactive | -0.64%
CCCCCCCCCC(=O)O[C@H]1CC[C@H]2[C@@H]3CCC4=CC(=O)CC[C@]4(C)[C@H]3CC[C@]12C | inactive | inactive | inactive | inactive | inactive | inactive | inactive | inactive | inactive | inactive | inactive | inactive | inactive | inactive | inactive | inactive | inactive | inactive | inactive | -1.38%
C#CC(C)(O)CC (stereo not drawn) | inactive | inactive | inactive | inactive | inactive | inactive | inactive | inactive | inactive | inactive | inactive | inactive | inactive | inactive | inactive | inactive | inactive | inactive | inactive | -2.56%
CCCCCCC(=O)O[C@H]1CC[C@H]2[C@@H]3CC[C@H]4CC(=O)C=C(C)[C@]4(C)[C@H]3CC[C@]12C | – | inactive | inactive | inactive | inactive | inactive | inactive | inactive | inactive | – | inactive | inactive | inactive | – | inactive | inactive | inactive | inactive | inactive | -2.7%
